Assay results as given in PubChem BioAssay (EPA / NIEHS).
The source made the active and inactive calls. How the source made its calls: active means hit-call score of the fitted dose curve at least 0.9, where 1 is the maximum; inactive means score below 0.9.

Key:
[1] = read-out: serum amyloid A (SAA), SAA1 (gene 6288); test: BSK_CASM3C_SAA: BioMAP Diversity Plus: CASM3C Assay for serum amyloid A (SAA) Biomarker Activity (AID 2283049); conditions: primary human coronary artery smooth muscle cells; actives raise or lower the signal;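 further: SAA protein level quantified by ELISA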
[2] = BSK_CASM3C_SRB: Viability Assessment in the BioMAP Diversity Plus: CASM3C Assay (AID 2283050); conditions: primary human coronary artery smooth muscle cells
[3] = read-out: Thrombomodulin, THBD (gene 7056); test: BSK_CASM3C_Thrombomodulin: BioMAP Diversity Plus: CASM3C Assay for Thrombomodulin Biomarker Activity (AID 2283051); conditions: primary human coronary artery smooth muscle cells; actives raise or lower the signal;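 further: thrombomodulin protein level measured by ELISA 24 h after dosing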
[4] = read-out: Tissue Factor, F3 (gene 2152); test: BSK_CASM3C_TissueFactor: BioMAP Diversity Plus: CASM3C Assay for Tissue Factor Biomarker Activity (AID 2283052); conditions: primary human coronary artery smooth muscle cells; actives raise or lower the signal;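 further: cell surface tissue factor protein level read by ELISA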
[5] = read-out: Interferon-gamma inducible Protein 10 (IP10), CXCL10 (gene 3627); test: BSK_hDFCGF_IP10: BioMAP Diversity Plus: hDFCGF Assay for Interferon-gamma inducible Protein 10 (IP10) Biomarker Activity (AID 2283053); conditions: primary human foreskin fibroblasts; actives raise or lower the signal
In short: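 Human foreskin fibroblast primary cells (hDFCGF system) were dosed with chemical and assayed at 24 h; IP-10 measured by ELISA. Activity fitted bidirectionally relative to DMSO negative control as baseline.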

[6] = read-out: Urokinase-type plasminogen activator receptor (uPAR), PLAUR (gene 5329); test: BSK_CASM3C_uPAR: BioMAP Diversity Plus: CASM3C Assay for Urokinase-type plasminogen activator receptor (uPAR) Biomarker Activity (AID 2283054); conditions: primary human coronary artery smooth muscle cells; actives raise or lower the signal;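 further: cell-surface uPAR protein level quantified by ELISA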
[7] = read-out: Vascular cell adhesion molecule 1 (VCAM1), VCAM1 (gene 7412); test: BSK_CASM3C_VCAM1: BioMAP Diversity Plus: CASM3C Assay for Vascular cell adhesion molecule 1 (VCAM1) Biomarker Activity (AID 2283055); conditions: primary human coronary artery smooth muscle cells; actives raise or lower the signal;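 further: VCAM-1 protein level quantified by ELISA on the cells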
[8] = read-out: Collagen III, COL3A1 (gene 1281); test: BSK_hDFCGF_CollagenIII: BioMAP Diversity Plus: hDFCGF Assay for Collagen III Biomarker Activity (AID 2283056); conditions: primary human foreskin fibroblasts; actives raise or lower the signal
In short: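 Human foreskin fibroblast primary cultures sampled 24 h after dosing; Collagen III quantified by ELISA. Signal fitted bidirectionally against DMSO baseline.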

[9] = read-out: Epidermal growth factor receptor (EGFR), EGFR (gene 1956); test: BSK_hDFCGF_EGFR: BioMAP Diversity Plus: hDFCGF Assay for Epidermal growth factor receptor (EGFR) Biomarker Activity (AID 2283057); conditions: primary human foreskin fibroblasts; actives raise or lower the signal
In short: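 Primary human foreskin fibroblasts were exposed to compound for 24 h, after which cell-surface EGFR was quantified by ELISA. Activity was fitted bidirectionally against the DMSO negative control as baseline.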

[10] = read-out: Interleukin-8 (IL8), CXCL8 (gene 3576); test: BSK_hDFCGF_IL8: BioMAP Diversity Plus: hDFCGF Assay for Interleukin-8 (IL8) Biomarker Activity (AID 2283058); conditions: primary human foreskin fibroblasts; actives raise or lower the signal
In short: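 Primary human foreskin fibroblasts (hDFCGF system) dosed with chemical; IL-8 measured by ELISA 24 hours later. Bidirectional curve fitting relative to DMSO baseline; cytotoxicity tracked in parallel cultures by SRB total protein staining.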

[11] = BSK_hDFCGF_Proliferation: Cell Proliferation Assessment in the BioMAP Diversity Plus: hDFCGF Assay (AID 2283059); conditions: primary human foreskin fibroblasts;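 further: curves fitted for both rise and fall of signal versus DMSO baseline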
In short: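 Sub-confluent human foreskin fibroblast cultures receive test chemical […]. Relative cell number is quantified by sulforhodamine B staining (0.1%, after 10% TCA fixation) at 560 nm, with bidirectional fitting referenced to DMSO.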

[12] = read-out: Macrophage colony-stimulating factor (MCSF), CSF1 (gene 1435); test: BSK_hDFCGF_MCSF: BioMAP Diversity Plus: hDFCGF Assay for Macrophage colony-stimulating factor (MCSF) Biomarker Activity (AID 2283060); conditions: primary human foreskin fibroblasts; actives raise or lower the signal
In short: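 Human foreskin fibroblast primary cultures; M-CSF measured by ELISA 24 hours after chemical dosing. Bidirectional fitting relative to DMSO, with overt cytotoxicity tracked by parallel SRB total-protein staining (0.1% SRB, 10% TCA fixation, 560 nm).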

[13] = BSK_hDFCGF_SRB: Viability Assessment in the BioMAP Diversity Plus: hDFCGF Assay (AID 2283061); conditions: primary human foreskin fibroblasts;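 further: cells exposed to compound for 24 h before the read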
In short: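 Human foreskin fibroblasts in 96-well plates were treated 24 h. Total protein was measured by 0.1% SRB staining after 10% TCA fixation, read at 560 nm. Data were fitted bidirectionally against DMSO.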

[14] = read-out: TIMP metallopeptidase inhibitor 1 (TIMP1), TIMP1 (gene 7076); test: BSK_hDFCGF_TIMP1: BioMAP Diversity Plus: hDFCGF Assay for TIMP metallopeptidase inhibitor 1 (TIMP1) Biomarker Activity (AID 2283062); conditions: primary human foreskin fibroblasts; actives raise or lower the signal
In short: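 Human foreskin fibroblast primary cultures dosed for 24 h; secreted/surface TIMP-1 quantified by ELISA. Bidirectional curve fitting against DMSO baseline; cytotoxicity tracked in parallel cultures by SRB total-protein staining.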

[15] = read-out: Monokine induced gamma interferon (MIG), CXCL9 (gene 4283); test: BSK_hDFCGF_MIG: BioMAP Diversity Plus: hDFCGF Assay for Monokine induced gamma interferon (MIG) Biomarker Activity (AID 2283063); conditions: primary human foreskin fibroblasts; actives raise or lower the signal
In short: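 MIG/CXCL9 measured by ELISA 24 h after dosing primary human skin fibroblasts. Activity fitted in both directions against DMSO controls. Cytotoxicity was checked in parallel cultures by SRB staining read at 560 nm.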

[16] = read-out: Matrix Metallopeptidase 1 (MMP1), MMP1 (gene 4312); test: BSK_hDFCGF_MMP1: BioMAP Diversity Plus: hDFCGF Assay for Matrix Metallopeptidase 1 (MMP1) Biomarker Activity (AID 2283064); conditions: primary human foreskin fibroblasts; actives raise or lower the signal
In short: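 Primary human foreskin fibroblasts exposed to chemicals for 24 h; MMP1 measured by ELISA. Cytotoxicity tracked by SRB staining in parallel cultures; bidirectional fit relative to DMSO.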

[17] = read-out: Vascular cell adhesion molecule 1 (VCAM1), VCAM1 (gene 7412); test: BSK_hDFCGF_VCAM1: BioMAP Diversity Plus: hDFCGF Assay for Vascular cell adhesion molecule 1 (VCAM1) Biomarker Activity (AID 2283065); conditions: primary human foreskin fibroblasts; actives raise or lower the signal;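 on AC50: VCAM-1 protein level quantified by ELISA after 24 h chemical exposure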
In short: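 Human foreskin fibroblast primary cells dosed with chemical, VCAM-1 measured by ELISA at 24 h. Bidirectional curve fitting relative to DMSO as negative control/baseline.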

[18] = read-out: Plasminogen activator inhibitor-1 (PAI1), SERPINE1 (gene 5054); test: BSK_hDFCGF_PAI1: BioMAP Diversity Plus: hDFCGF Assay for Plasminogen activator inhibitor-1 (PAI1) Biomarker Activity (AID 2283066); conditions: primary human foreskin fibroblasts; actives raise or lower the signal
In short: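 Human foreskin fibroblasts in the hDFCGF system were dosed with compound for 24 h; PAI-1 was quantified by ELISA. Bidirectional curve fitting used DMSO as negative control and baseline.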

[19] = read-out: Intercellular Adhesion Molecule 1 (ICAM1), ICAM1 (gene 3383); test: BSK_KF3CT_ICAM1: BioMAP Diversity Plus: KF3CT Assay for Intercellular Adhesion Molecule 1 (ICAM1) Biomarker Activity (AID 2283067); conditions: primary human keratinocytes with fibroblasts; actives raise or lower the signal
In short: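 Human keratinocyte–foreskin fibroblast co-culture was treated for 24 h. Cell-surface ICAM-1 was quantified by ELISA, fitted bidirectionally relative to DMSO. Cytotoxicity was checked in parallel cultures by SRB total-protein staining.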

[20] = read-out: Interferon-gamma inducible Protein 10 (IP10), CXCL10 (gene 3627); test: BSK_KF3CT_IP10: BioMAP Diversity Plus: KF3CT Assay for Interferon-gamma inducible Protein 10 (IP10) Biomarker Activity (AID 2283068); conditions: primary human keratinocytes with fibroblasts; actives raise or lower the signal
In short: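 ELISA read-out of IP-10 after 24 h chemical dosing of human skin primary co-culture (keratinocytes, foreskin fibroblasts). Gain or loss of signal relative to DMSO, bidirectional curve fit.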

CNC(=O)ON=C(SC)C(=O)N(C)C
outcome [1]: inactive | outcome [2]: inactive | outcome [3]: inactive | outcome [4]: inactive | outcome [5]: inactive | outcome [6]: inactive | outcome [7]: inactive | outcome [8]: inactive | outcome [9]: inactive | outcome [10]: inactive | outcome [11]: inactive | outcome [12]: inactive | outcome [13]: inactive | outcome [14]: inactive | outcome [15]: inactive | outcome [16]: inactive | outcome [17]: inactive | outcome [18]: inactive | outcome [19]: inactive | outcome [20]: inactive

CCC(CC)Nc1c([N+](=O)[O-])cc(C)c(C)c1[N+](=O)[O-]
outcome [1]: inactive | outcome [2]: inactive | AC50 [3]: 16.3 µM (active) | outcome [4]: inactive | AC50 [5]: 20 µM (active) | outcome [6]: inactive | outcome [7]: inactive | outcome [8]: inactive | outcome [9]: inactive | outcome [10]: inactive | AC50 [11]: 29.2 µM (active) | AC50 [12]: 13.5 µM (active) | outcome [13]: inactive | outcome [14]: inactive | AC50 [15]: 11.8 µM (active) | AC50 [16]: 6.93 µM (active) | AC50 [17]: 11.9 µM (active) | outcome [18]: inactive | outcome [19]: inactive | AC50 [20]: 13.8 µM (active)

CCc1cccc(CC)c1N(COC)C(=O)CCl
outcome [1]: inactive | outcome [2]: inactive | outcome [3]: inactive | outcome [4]: inactive | AC50 [5]: 11.2 µM (active) | outcome [6]: inactive | outcome [7]: inactive | AC50 [8]: 11.1 µM (active) | outcome [9]: inactive | outcome [10]: inactive | AC50 [11]: 13.8 µM (active) | AC50 [12]: 18.9 µM (active) | AC50 [13]: 24 µM (active) | outcome [14]: inactive | AC50 [15]: 10.1 µM (active) | outcome [16]: inactive | AC50 [17]: 8.35 µM (active) | outcome [18]: inactive | outcome [19]: inactive | outcome [20]: inactive

CCC(=O)Nc1ccc(Cl)c(Cl)c1
outcome [2]: inactive | outcome [3]: inactive | outcome [4]: inactive | outcome [5]: inactive | outcome [6]: inactive | outcome [7]: inactive | outcome [8]: inactive | outcome [9]: inactive | outcome [10]: inactive | outcome [11]: inactive | outcome [12]: inactive | outcome [13]: inactive | outcome [14]: inactive | outcome [15]: inactive | outcome [16]: inactive | outcome [17]: inactive | outcome [18]: inactive | outcome [19]: inactive | outcome [20]: inactive

CCC(=NOC/C=C/Cl)C1=C(O)CC(C2CCOCC2)CC1=O (centres undefined)
outcome [1]: inactive | outcome [2]: inactive | outcome [3]: inactive | outcome [4]: inactive | outcome [5]: inactive | outcome [6]: inactive | outcome [7]: inactive | outcome [8]: inactive | outcome [9]: inactive | outcome [10]: inactive | outcome [11]: inactive | outcome [12]: inactive | outcome [13]: inactive | outcome [14]: inactive | outcome [15]: inactive | outcome [16]: inactive | outcome [17]: inactive | outcome [18]: inactive | outcome [19]: inactive | outcome [20]: inactive

C#CCC1=C(C)C(OC(=O)C2C(C=C(C)C)C2(C)C)CC1=O (centres undefined)
outcome [1]: inactive | outcome [2]: inactive | outcome [3]: inactive | outcome [4]: inactive | AC50 [5]: 29.6 µM (active) | outcome [6]: inactive | outcome [7]: inactive | AC50 [8]: 29.4 µM (active) | outcome [9]: inactive | AC50 [10]: 37.8 µM (active) | AC50 [11]: 31.5 µM (active) | AC50 [12]: 29.2 µM (active) | AC50 [13]: 33.3 µM (active) | outcome [14]: inactive | AC50 [15]: 37 µM (active) | AC50 [16]: 31.6 µM (active) | AC50 [17]: 34.8 µM (active) | AC50 [18]: 32 µM (active) | outcome [19]: inactive | outcome [20]: inactive
